Reference: article PMC12820563, “FoxP3 forms a head-to-head dimer in vivo and stabilizes its multimerization on adjacent microsatellites”
Over roughly 16,000 sequences, “rpm ratio (pull-down/input)” has its median near 0.94; the highest 2% begin near 1.7. Only a selection was taken, and the highest values are over-represented in it overall.

What follows are sequences tested against T1, MBP-FoxP1dN (Mus musculus, UniProt P58462 326-579) (assay: PD-seq (MBP pull-down with sequencing); 20 mM Tris-HCl pH 7.5, 100 mM NaCl, 1.5 mM MgCl2, 0.4 uM protein, 0.1 uM dsDNA library, 30 min, room temperature, amylose pull-down; high values mean tight binding). Conditions: protein: recombinant; tags: His6-MBP; chain copies: 2; dsDNA, one strand shown.
T1 sequence: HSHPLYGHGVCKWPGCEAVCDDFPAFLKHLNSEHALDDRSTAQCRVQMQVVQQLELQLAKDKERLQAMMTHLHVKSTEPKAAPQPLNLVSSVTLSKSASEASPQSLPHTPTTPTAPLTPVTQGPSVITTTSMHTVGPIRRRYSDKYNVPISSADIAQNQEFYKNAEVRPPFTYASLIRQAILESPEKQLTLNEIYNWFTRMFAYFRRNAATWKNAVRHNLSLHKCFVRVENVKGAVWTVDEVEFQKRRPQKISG
Outline: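 Binding is given as reads-per-million enrichment, pull-down over input, with replicates pooled. The bait was an N-terminus-lacking mouse FoxP3 or FoxP1 fragment with a His6-MBP tag, expressed in E. coli and used at 0.4 µM with 0.1 µM Klenow-filled degenerate double-stranded DNA library for 30 min at room temperature in Tris pH 7.5 buffer with NaCl and MgCl2. Amylose resin pull-down with three washes was followed by proteinase K release, PCR barcoding and Illumina sequencing.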

Sequence	binding signal
GATGATTGTTCTCCCAGCTGATGAATTTTGCATCTCGAGTAAACAAATTTTCCTAATCTTTCTGTTCAAGCGCCATCTAC	1.52 RPM ratio (pull-down/input)
GATGATTGTTCTCCCAGCTGATGAATTTATTCTATCGAGTAAACAAATTTTCCTAATCTTTCTGTTCAAGCGCCATCTAC	1.16 RPM ratio (pull-down/input)
GATGATTGTTCTCCCAGCTGATGAATTTCCTGACTCGAGTAAACAAATTTTCCTAATCTTTCTGTTCAAGCGCCATCTAC	0.753 RPM ratio (pull-down/input)
GATGATTGTTCTCCCAGCTGATGAATTTTCTGTTTCGAGTAAACAAATTTTCCTAATCTTTCTGTTCAAGCGCCATCTAC	0.977 RPM ratio (pull-down/input)
GATGATTGTTCTCCCAGCTGATGAATTGTATTAGTCGAGTAAACAAATTTTCCTAATCTTTCTGTTCAAGCGCCATCTAC	1.3 RPM ratio (pull-down/input)
GATGATTGTTCTCCCAGCTGATGAATTTCCGGAATCGAGTAAACAAATTTTCCTAATCTTTCTGTTCAAGCGCCATCTAC	0.872 RPM ratio (pull-down/input)
GATGATTGTTCTCCCAGCTGATGAATTAGACGTATCGAGTAAACAAATTTTCCTAATCTTTCTGTTCAAGCGCCATCTAC	1.02 RPM ratio (pull-down/input)
GATGATTGTTCTCCCAGCTGATGAATTGTTGGTTTCGAGTAAACAAATTTTCCTAATCTTTCTGTTCAAGCGCCATCTAC	1.89 RPM ratio (pull-down/input)
GATGATTGTTCTCCCAGCTGATGAATTATTGATATCGAGTAAACAAATTTTCCTAATCTTTCTGTTCAAGCGCCATCTAC	1.53 RPM ratio (pull-down/input)
GATGATTGTTCTCCCAGCTGATGAATTCACAACATCGAGTAAACAAATTTTCCTAATCTTTCTGTTCAAGCGCCATCTAC	2.11 RPM ratio (pull-down/input)
GATGATTGTTCTCCCAGCTGATGAATTTAGGAGATCGAGTAAACAAATTTTCCTAATCTTTCTGTTCAAGCGCCATCTAC	0.968 RPM ratio (pull-down/input)
GATGATTGTTCTCCCAGCTGATGAATTGTTGTTATCGAGTAAACAAATTTTCCTAATCTTTCTGTTCAAGCGCCATCTAC	2.91 RPM ratio (pull-down/input)
GATGATTGTTCTCCCAGCTGATGAATTAGTGTGTTCGAGTAAACAAATTTTCCTAATCTTTCTGTTCAAGCGCCATCTAC	1.35 RPM ratio (pull-down/input)
GATGATTGTTCTCCCAGCTGATGAATTCGGCTCCTCGAGTAAACAAATTTTCCTAATCTTTCTGTTCAAGCGCCATCTAC	0.747 RPM ratio (pull-down/input)
GATGATTGTTCTCCCAGCTGATGAATTCGAGTTATCGAGTAAACAAATTTTCCTAATCTTTCTGTTCAAGCGCCATCTAC	0.96 RPM ratio (pull-down/input)
GATGATTGTTCTCCCAGCTGATGAATTGTGTAATTCGAGTAAACAAATTTTCCTAATCTTTCTGTTCAAGCGCCATCTAC	1.32 RPM ratio (pull-down/input)
GATGATTGTTCTCCCAGCTGATGAATTGCCGTGCTCGAGTAAACAAATTTTCCTAATCTTTCTGTTCAAGCGCCATCTAC	0.904 RPM ratio (pull-down/input)
GATGATTGTTCTCCCAGCTGATGAATTTTGTGTATCGAGTAAACAAATTTTCCTAATCTTTCTGTTCAAGCGCCATCTAC	2.15 RPM ratio (pull-down/input)
GATGATTGTTCTCCCAGCTGATGAATTTTGTTTGTCGAGTAAACAAATTTTCCTAATCTTTCTGTTCAAGCGCCATCTAC	2.66 RPM ratio (pull-down/input)

Sequence	binding signal
GATGATTGTTCTCCCAGCTGATGAATTGCATCATTCGAGTAAACAAATTTTCCTAATCTTTCTGTTCAAGCGCCATCTAC	1.84 RPM ratio (pull-down/input)
GATGATTGTTCTCCCAGCTGATGAATTTTTAATCTCGAGTAAACAAATTTTCCTAATCTTTCTGTTCAAGCGCCATCTAC	0.864 RPM ratio (pull-down/input)
GATGATTGTTCTCCCAGCTGATGAATTTTTTATTTCGAGTAAACAAATTTTCCTAATCTTTCTGTTCAAGCGCCATCTAC	1.04 RPM ratio (pull-down/input)
GATGATTGTTCTCCCAGCTGATGAATTCTTTGTATCGAGTAAACAAATTTTCCTAATCTTTCTGTTCAAGCGCCATCTAC	1.21 RPM ratio (pull-down/input)
GATGATTGTTCTCCCAGCTGATGAATTTGCAACATCGAGTAAACAAATTTTCCTAATCTTTCTGTTCAAGCGCCATCTAC	1.7 RPM ratio (pull-down/input)
GATGATTGTTCTCCCAGCTGATGAATTGTTATATTCGAGTAAACAAATTTTCCTAATCTTTCTGTTCAAGCGCCATCTAC	1.57 RPM ratio (pull-down/input)
GATGATTGTTCTCCCAGCTGATGAATTTGATCACTCGAGTAAACAAATTTTCCTAATCTTTCTGTTCAAGCGCCATCTAC	1.02 RPM ratio (pull-down/input)
GATGATTGTTCTCCCAGCTGATGAATTATTGCCATCGAGTAAACAAATTTTCCTAATCTTTCTGTTCAAGCGCCATCTAC	1.24 RPM ratio (pull-down/input)
GATGATTGTTCTCCCAGCTGATGAATTGTGAAGCTCGAGTAAACAAATTTTCCTAATCTTTCTGTTCAAGCGCCATCTAC	0.905 RPM ratio (pull-down/input)
GATGATTGTTCTCCCAGCTGATGAATTACACACATCGAGTAAACAAATTTTCCTAATCTTTCTGTTCAAGCGCCATCTAC	1.48 RPM ratio (pull-down/input)
GATGATTGTTCTCCCAGCTGATGAATTAAGTGTATCGAGTAAACAAATTTTCCTAATCTTTCTGTTCAAGCGCCATCTAC	1.28 RPM ratio (pull-down/input)
GATGATTGTTCTCCCAGCTGATGAATTGTATACATCGAGTAAACAAATTTTCCTAATCTTTCTGTTCAAGCGCCATCTAC	2.35 RPM ratio (pull-down/input)
GATGATTGTTCTCCCAGCTGATGAATTTGCAAAATCGAGTAAACAAATTTTCCTAATCTTTCTGTTCAAGCGCCATCTAC	1.13 RPM ratio (pull-down/input)
GATGATTGTTCTCCCAGCTGATGAATTAAACAGATCGAGTAAACAAATTTTCCTAATCTTTCTGTTCAAGCGCCATCTAC	1.27 RPM ratio (pull-down/input)
GATGATTGTTCTCCCAGCTGATGAATTGTGATGCTCGAGTAAACAAATTTTCCTAATCTTTCTGTTCAAGCGCCATCTAC	1.54 RPM ratio (pull-down/input)
GATGATTGTTCTCCCAGCTGATGAATTACACGCGTCGAGTAAACAAATTTTCCTAATCTTTCTGTTCAAGCGCCATCTAC	1.18 RPM ratio (pull-down/input)
GATGATTGTTCTCCCAGCTGATGAATTGAGTGACTCGAGTAAACAAATTTTCCTAATCTTTCTGTTCAAGCGCCATCTAC	0.833 RPM ratio (pull-down/input)
GATGATTGTTCTCCCAGCTGATGAATTTGCAGCATCGAGTAAACAAATTTTCCTAATCTTTCTGTTCAAGCGCCATCTAC	1.09 RPM ratio (pull-down/input)
GATGATTGTTCTCCCAGCTGATGAATTTATTTTTTCGAGTAAACAAATTTTCCTAATCTTTCTGTTCAAGCGCCATCTAC	1.41 RPM ratio (pull-down/input)
